From PubChem BioAssay
GLS inhibitor: qHTS for Inhibitors of Glutaminase (GLS). GLS enzymatic activity, qHTS titration. Potency, µM (series often up to 45.5 µM), without a hit: at the top dose activity change, negative = inhibition, actives largely listed as inhibitors. 0.21% of 410,000 active; active = well fitted inhibition curve with a large enough effect; inconclusive = small, poorly fitted or top-dose-only effect, or another doubt; inactive = no such curve, though single readings can be large or run the other way; also: potency is read from the fitted curve at half-maximal effect; % is scaled to controls: 0 for no effect and ±100 for the full control effect
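Glutamate formation by hKGA was monitored fluorometrically using coupled glutamate oxidase, HRP and Amplex Red. Substrate was added as 1 mM L-glutamine solution; incubation was 30 min at RT after an initial read.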
Six1-Eya2 inh: qHTS Assay for Inhibitors of the Six1/Eya2 Interaction; Homeobox protein SIX1 (Homo sapiens) + Protein phosphatase EYA2 (Homo sapiens), …; 0.56% of 360,000 active; activity change, % (test concentration not listed); AlphaScreen GST-Six1/His-Eya2 binding, biochemical; stronger effect = lower value; AID 651725, 2012; also: % is scaled to controls: 0 for no effect and ±100 for the full control effect
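AlphaScreen luminescence read after one hour at 37 °C in darkness. Pin-transferred compounds met GST-Six1 and His-Eya2 protein (5X stock 250 nM/500 nM) plus glutathione donor and Ni-chelate acceptor beads (5X, 50 ug/mL).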
Menin-MLL FL inh: qHTS Assay for Inhibitors Targeting the Menin-MLL Interaction in MLL Related Leukemias: Competition With Fluorescein Labeled MLL-derived Peptide | FP activity change, % at 61.4 µM | Fluorescence polarization, fluorescein-MLL peptide displacement from menin | 290,000 tested, under 10 active; active = well fitted curve in the direction sought with a large enough effect in the polarisation, not every such curve was filed as active; inconclusive = small, poorly fitted or top-dose-only effect, or effect the other way, or a change in a side signal; inactive = no such curve, though single readings can be large or run the other way; the % refers to the polarisation; also: % of control where 0% means no effect
Menin-MLL TR inh: qHTS Assay for Inhibitors Targeting the Menin-MLL Interaction in MLL Related Leukemias: Competition With Texas Red Labeled MLL-derived Mutant Peptide. Potency, µM (highest dose often 61.6 µM), inactives show at the top dose FP activity change, negative = inhibition, most hits filed as inhibitors. 0.23% of 270,000 active. Menin + Texas Red MLL mutant peptide, fluorescence polarization. AID 1768, 2009; active = well fitted inhibition curve with a large enough effect in the polarisation, with a control signal flat, not every such curve was filed as active; inconclusive = small, poorly fitted or top-dose-only effect, or effect the other way, or a change in a side signal; inactive = no such curve, though single readings can be large or run the other way; the % refers to the polarisation; also: potency is read from the fitted curve at half-maximal effect; % of control where 0% means no effect
CtBP-E1A inh: qHTS Assay for Inhibitors of the CtBP/E1A Interaction | activity change, % (no concentration beside the values) | CtBP / adenovirus E1A interaction (AlphaScreen) | AlphaScreen GST-E1A/His-CtBP binding, 1536-well; stronger effect = lower value | 0.49% of 340,000 active; also: % is scaled to controls: 0 for no effect and ±100 for the full control effect
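In 5 uL wells, 23 nL compound meets equimolar GST-E1A and His-CtBP (5X stock 125 nM each) for 2 h, 37 °C. Beads (5X, 50 ug/mL) then 1 h, 37 °C, dark.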
MLL CXXC-DNA inh: qHTS Fluorescence Polarization Assay for Inhibitors of MLL CXXC domain - DNA interaction | MLL-CXXC / FITC-HOXA9 DNA fluorescence polarization | Potency, µM (titrated, usually from 115 µM), for the others: at the top dose activity change, negative = inhibition, actives largely listed as inhibitors | 0.037% of 290,000 active | AID 2662, 2010; active = well fitted inhibition curve with a large enough effect in the polarisation, with a control signal flat, not every such curve was filed as active; inconclusive = small, poorly fitted or top-dose-only effect, or effect the other way, or a change in a side signal; inactive = no such curve, though single readings can be large or run the other way; the % refers to the polarisation; also: potency is read from the fitted curve at half-maximal effect
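Fluorescence polarization: 7 uM MLL-CXXC (stock) preincubated 5 min with compounds, then 50 nM fluorescein-HOX-A9 DNA (stock) added; 30 min ambient. Buffer 50 mM Tris-HCl pH 7.5, 50 mM NaCl, 1 mM DTT, 0.05% BSA.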
Numbers without * were called inactive; ? = inconclusive; . = not tested or not shown; [ ] = remark or other dose. Hits are enriched below; roughly 0.83% of the tested compounds scored in any of these assays. Rule as the data show it, unless noted: active = activity change below about -65%; inconclusive = mostly about -30% to -63%; inactive = weaker than that.

SMILES	GLS inhibitor	Six1-Eya2 inh	Menin-MLL FL inh	Menin-MLL TR inh	CtBP-E1A inh	MLL CXXC-DNA inh
Cc1cc(C)c2c3c(c(-c4ccccc4)n2n1)c(=O)n(C)c(=O)n3C	-1%	15	.	.	14	.
Cc1ncc(CO)c(/C=N/NC(=O)c2cc(Br)ccc2O)c1O	24%	?	?	?	.	-11%
Cc1cc(C(=O)NNS(=O)(=O)c2cc(C(=O)O)ccc2Cl)c(C)n1-c1ccccc1	20µM*	-4	.	.	5	.
Cc1c2ccccc2cc[n+]1CCCS(=O)(=O)[O-]	-1%	-2	-3	-1%	-5	-6%
Oc1ccc(O)c(C=NNC(=S)NC2CC3CC2C2C=CCC32)c1 (centres undefined)	43%	?	.	.	-9	.
CCCc1cc(N2CCN(C(=O)c3ccco3)CC2)n2c(nc3ccccc32)c1C#N	18%	?	3	5%	-67*	2%
COc1ccc(S(=O)(=O)n2oc(=O)cc2-c2ccccc2)cc1OC	-6%	-95*	6	-3%	?	-2%
CCN(CC)c1ccc(/C=N/N2CCOCC2)c(O)c1	13µM*	-11	7	1%	1	13%
CC(Sc1nnc(NC2CCCCC2)s1)C(=O)Nc1ccc2c(c1)C(=O)c1ccccc1C2=O (centres undefined)	0%	-75*	4	?	0	18%
O=C(/C=C/c1ccc(F)cc1)NC(=S)NNC(=O)c1cnccn1	?	-90*	-8	.	-81*	-6%
O=C(O)CC[C@H](NC(=O)c1ccccc1C(=O)O)C(=O)O	.	.	4	-2%	.	4%
O=C(c1cc(C(F)(F)F)cc(C(F)(F)F)c1)N1CCC2(CC1)CCN(c1ccncc1)CC2	.	.	2	-10%	.	.
Cc1ccc(-c2c3c(nc4sc(C(N)=O)c(N)c24)CCCC3)o1	6%	-25	?	4%	?	-6%
O=C(C[n+]1ccc(CCSc2ccc(F)cc2)cc1)c1ccccc1	4%	3	?	18µM*	0	32%
CC(C)C1=CC2=CC[C@@H]3[C@](C)(CCC[C@@]3(C)C(=O)O)[C@H]2CC1	14µM*	.	1	3%	.	-2%
COc1ccc(NC(=O)C2CCCN(S(=O)(=O)c3ccc4c(c3)CCCN4C(C)=O)C2)cc1 (centres undefined)	3%	-7	.	.	-6	40%
CC1=C(C(=O)O)N2C(=O)[C@@H](NC(=O)[C@@H](N)c3ccc(O)cc3)[C@@H]2SC1	0%[20 µM]	.	-13[24.8 µM]	7%[24.8 µM]	.	-1%[51.4 µM]
CC(=O)OCC(=O)Nc1cc(C#N)cc(NC(=O)COC(C)=O)c1Cl	-1%	.	.	.	.	.
COc1ccc(CCNC(=O)CCCCCNc2nc(=S)[nH]c3ccccc23)cc1OC	-4%	?	0	-8%	-19	-5%
CN1CCc2c(sc3c2C(=O)NC(c2ccccc2)N3)C1 (centres undefined)	?	-6	?	?	-10	-18%
O=c1c2cc(C(F)(F)F)ccc2sn1-c1ccccc1	11µM*	-1	.	.	2	.
Cc1cccc(OCC(=O)NCC(=O)N/N=C/c2cc(Br)ccc2OCc2ccccc2)c1	0%	5	?	5%	6	11%
c1coc(-c2ccc3nncn3c2)c1	6.3µM*	?	.	.	-17	.
COc1cccc(/C=C/C(=O)Nc2ccc3nc4n(c(=O)c3c2)CCCC4)c1OC	2%	?	3	?	-78*	-4%
Cc1cc(C)c(NC(=O)CN)c(C)c1	0.89µM*	19	0	0%	2	-3%
SMILES	GLS inhibitor	Six1-Eya2 inh	Menin-MLL FL inh	Menin-MLL TR inh	CtBP-E1A inh	MLL CXXC-DNA inh
O=C(CNS(=O)(=O)c1cccs1)N1CCN(c2cccc(C(F)(F)F)c2)CC1	-4%	.	.	.	.	.
Cc1cccc(OCC(=O)NCC(=O)N/N=C/c2ccc(O)cc2O)c1	16%	-85*	-2	.	.	4%
COc1ccc(/C=N/Nc2nnc(-c3ncc[nH]3)c3ccccc23)cc1	3%	-10	3	?	-8	0%
O=C(NNC(=S)Nc1ccc(Cl)c(Cl)c1)c1ccccn1	22%	-90*	1	?	.	0%
CNC(=O)c1ccccc1Sc1ccc2c(/C=C/c3ccccn3)n[nH]c2c1	-13%	.	.	.	.	.
COc1cccc(/C=N/NC(=O)CNC(=O)CCc2ccccc2)c1O	10%	-69*	1	.	.	-9%
O=C(N/N=C/c1ccncc1)c1ccccn1	1%	-10	-14	100µM*	-14	-9%
COc1ccc(C2=Nn3c(nnc3-c3ccccn3)SC2)cc1OC	-1%	-77*	1	0%[11.7 µM]	-82*	-1%
O=C(c1ccc(=O)oc1)N1CCOCC1	11µM*	?	17	0%	-11	?
O=C(Nc1nc(-c2ccccn2)cs1)c1ccc(Br)s1	-6%	?	1	?	-71*	29%
Cc1ccc(SCCc2cc[n+](CC(=O)c3ccccc3)cc2)cc1	-9%	1	-2	-15%	-1	5%
COc1ccc(OC)c(-c2noc(N3CCN(c4cccc(C(F)(F)F)c4)CC3)n2)c1	-13%	.	.	.	.	.
COC(=O)N1CCC2(CCCN(Cc3ccc(C#N)cc3)C2)CC1	.	.	13	-11%	.	.
O=C(Nc1ncccc1O)c1ccc2c(c1)OCCO2	-2%	-6	.	.	0	.
CCN(CC)c1ccc(C2C(C(N)=O)=C(C)Nc3nc(SCc4ccccc4Cl)nn32)cc1 (centres undefined)	20%	.	.	.	.	.
Cn1cc(/C=C2\SC(=S)N(NC(=O)c3ccccc3Cl)C2=O)c2ccccc21	-10%	-13	?	?	-6	?
COc1ccc2cc(CNc3ccc(C)cc3)c(=O)n(CC(=O)Nc3cccc(Cl)c3C)c2c1	-7%	.	.	.	.	.
